This passage reports composite z-score and z-score results from PubChem BioAssay.

Calls of active or inactive are those of the source. Unless noted, no rule for the calls is given here.

Assay [1] concerns Wnt5a (protein binding on small-molecule microarray). Description: small molecules binding Wnt5a protein – biophysical, small-molecule microarray, 635/667 nm fluorescence, primary screen (AID 1142).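 Also: fluorescence read at 667 nm with signal to noise per printed feature.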 To be noted: 635 nm fluorescence, higher = more signal.
A short description of assay [2]: ATP-based viability of Huh7 replicon cells – cell-based, CellTiter-Glo luminescence, basal, 48 h, cytotoxicity control for HCV replication inhibitor project, primary screen (AID 1143).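 Also: Huh7 hepatoma cells carrying a hepatitis C replication reporter with no stimulus; test concentration not given here.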 To be noted: higher = more signal, called active from +8 up or from −8 down. On the technique in general: A replicon is a self-replicating genome or part of one, used to study replication in cells.

Assay [3] is described as follows: Pseudomonas biofilm growth suppression – PAO1 strain, BacTiter-Glo luminescence, LB-PBS, primary screen (AID 1144). The conditions noted are these: P. aeruginosa PAO1 biofilm, 12 h, higher = more signal.
The nature of assay [4]: basal CRE-LacZ reporter activity in PC12 – cell-based, unstimulated, primary screen (AID 1145). The conditions noted are these: no forskolin, luminescence, 4.5 h, higher = more signal, called active from +8 up or from −8 down.
Assay [5] is described as follows: forskolin-driven CRE-LacZ activity in PC12 – cell-based, CRE-LacZ reporter, forskolin-stimulated, primary screen (AID 1146).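 Also: PC12 cells with 6xCRE LacZ reporter stimulated by forskolin 10 µM; beta-galactosidase reporter signal reflecting CREB driven transcription.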 To be noted: luminescence, 4.5 h, higher = more signal, called active from +8 up or from −8 down.
The target of assay [6] is Streptavidin (Streptomyces avidinii) (UniProt P22629). In words: compounds binding control protein streptavidin – biophysical, small-molecule microarray, 635/667 nm fluorescence, artefact control for SMM compound annotation, primary screen (AID 1147).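 Also: signal reflects streptavidin binding to arrayed compounds as a control protein.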 To be noted: higher = more signal.
The nature of assay [7]: probe aInhba binding on compound microarray – biochemical, small-molecule microarray, 635/667 nm fluorescence, primary screen (AID 1148).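 Also: score merges 667nm spot fluorescence with signal-to-noise for antibody binding to printed compounds.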 The conditions noted are these: higher = more signal.
For assay [8], the target named is Torsin-1A (Homo sapiens) (UniProt O14656). In words: TOR1A wild-type binding on microarray – cell lysate, small-molecule microarray, lysate, 635/667 nm, primary screen (AID 1149). The conditions noted are these: COS7 hTOR1A-WT lysate, 635 nm fluorescence, higher = more signal.
Assay [9] has the same target. In words: torsin A mutant lysate binding on microarrays – cell lysate, small-molecule microarray, COS7 lysate, 635/667 nm fluorescence, primary screen (AID 1150).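 Also: score pools 667 nm emission and signal to noise measuring lysate protein binding.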 To be noted: COS7 hTOR1A mutant lysate, 635 nm fluorescence, higher = more signal.
The test system of assay [10] is Sonic hedgehog protein (Shh). Description: Sonic hedgehog microarray binding compounds – biochemical, small-molecule microarray, 635/667 nm fluorescence, primary screen (AID 1151).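 Also: Shh protein binding to compounds spotted on small-molecule microarray slides; score combines spot fluorescence intensity with signal-to-noise across triplicate slides.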 The conditions noted are these: 635 nm fluorescence, higher = more signal.
The nature of assay [11]: optical density shifts of acrAB sulA E. coli – strain DRC41, OD650, 48 h, E. coli filamentation inducer project, primary screen (AID 1152).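 Also: E. coli MC1000 strain DRC41 lacking acrAB efflux pump and sulA.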 The conditions noted are these: higher = more signal, called active from +8 up or from −8 down.
A short description of assay [12]: probe aLefty1 binding on compound microarray – biochemical, small-molecule microarray, 635/667 nm fluorescence, primary screen (AID 1153).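 Also: score merges spot fluorescence with signal-to-noise ratio from the scanned slide images.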 To be noted: higher = more signal.
Assay [13] in a line: plasmodial surface anion channel blockers, osmotic lysis – cell-based, P. falciparum Indochina, OD700, 1 h, primary screen (AID 1154). To be noted: P. falciparum Indochina infected RBC osmotic lysis, higher = more signal, called active from +8 up or from −8 down.
A short description of assay [14]: plasmodial surface anion channel blockers, osmotic lysis – cell-based, P. falciparum Indochina, OD700, 2 h, primary screen (AID 1155).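 Also: lysis reports solute entry through the parasite surface anion channel PSAC.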 To be noted: P. falciparum Indochina infected erythrocytes, higher = more signal, called active from +8 up or from −8 down.
Assay [15] is described as follows: changes in parasitized red cell lysis, either direction – P. falciparum Indochina, OD700, 3 h, PSAC antagonist project, primary screen (AID 1156). The conditions noted are these: P. falciparum-infected erythrocytes, osmotic lysis, higher = more signal, called active from +8 up or from −8 down.
Assay [16] is described as follows: plasmodial surface anion channel blockers, osmotic lysis – cell-based, P. falciparum Indochina, OD700, 18 h, primary screen (AID 1157). The conditions noted are these: P. falciparum Indochina infected erythrocytes, osmotic lysis OD700, 18 h; higher = more signal, called active from +8 up or from −8 down.
Assay [17] can be described thus: S6 kinase pathway phospho-S6 level changes – cell-based, A549, cytoblot, luminescence, serum-stimulated, primary screen (AID 1158).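 Also: serum-stimulated A549 lung adenocarcinoma cells; signal is phosphorylated S6 detected by cytoblot immunostaining with HRP secondary.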 The conditions noted are these: 5 h, higher = more signal.
Assay [18] concerns the target NADPH oxidase 2 (Homo sapiens) (UniProt P04839). In words: compounds shifting NOX2 Amplex Red fluorescence – cell-based, HEK293-NOX2, PMA-stimulated, NOX inhibitor project, primary screen (AID 1159). Also: test concentration not given here. The conditions noted are these: 45 min, higher = more signal, called active from +8 up or from −8 down.
Assay [19] addresses NADPH oxidase 4 (Homo sapiens) (UniProt Q9NPH5). Description: compounds shifting NOX4 Amplex Red fluorescence – cell-based, HEK293-NOX4, tetracycline-induced, NOX inhibitor project, primary screen (AID 1160). The conditions noted are these: HEK293-NOX4, Amplex Red H2O2 fluorescence, 45 min; higher = more signal, called active from +8 up or from −8 down.
In assay [20] the target is NADPH oxidase 5 (Homo sapiens) (UniProt Q96PH1). Description: compounds shifting NOX5 Amplex Red fluorescence – cell-based, HEK293-NOX5, NOX inhibitor project, primary screen (AID 1161). To be noted: HEK293-NOX5, ionomycin, 45 min, higher = more signal.
Sequence of NADPH oxidase 5 (Homo sapiens) (Q96PH1 whole entry, looked up): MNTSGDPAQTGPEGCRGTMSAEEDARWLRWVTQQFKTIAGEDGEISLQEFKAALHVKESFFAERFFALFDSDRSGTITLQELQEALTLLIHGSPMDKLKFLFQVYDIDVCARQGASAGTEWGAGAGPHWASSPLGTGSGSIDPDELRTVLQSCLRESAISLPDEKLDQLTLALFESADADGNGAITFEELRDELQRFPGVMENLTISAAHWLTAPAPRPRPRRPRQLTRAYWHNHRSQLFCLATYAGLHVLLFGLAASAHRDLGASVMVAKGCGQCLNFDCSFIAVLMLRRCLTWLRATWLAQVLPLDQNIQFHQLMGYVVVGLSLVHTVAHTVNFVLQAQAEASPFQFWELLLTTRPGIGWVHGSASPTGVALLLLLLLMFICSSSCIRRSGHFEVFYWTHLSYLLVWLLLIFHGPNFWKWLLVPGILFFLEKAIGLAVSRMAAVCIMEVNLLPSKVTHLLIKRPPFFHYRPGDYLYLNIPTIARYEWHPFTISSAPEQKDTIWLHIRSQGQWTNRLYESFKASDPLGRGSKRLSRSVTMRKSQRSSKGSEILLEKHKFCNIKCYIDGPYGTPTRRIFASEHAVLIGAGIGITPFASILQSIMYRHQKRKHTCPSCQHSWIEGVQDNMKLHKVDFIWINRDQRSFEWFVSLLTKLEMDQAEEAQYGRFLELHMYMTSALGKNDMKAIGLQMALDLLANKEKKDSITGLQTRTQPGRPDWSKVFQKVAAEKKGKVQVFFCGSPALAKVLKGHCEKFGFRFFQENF

Sequence of NADPH oxidase 4 (Homo sapiens) (Q9NPH5 whole entry, looked up): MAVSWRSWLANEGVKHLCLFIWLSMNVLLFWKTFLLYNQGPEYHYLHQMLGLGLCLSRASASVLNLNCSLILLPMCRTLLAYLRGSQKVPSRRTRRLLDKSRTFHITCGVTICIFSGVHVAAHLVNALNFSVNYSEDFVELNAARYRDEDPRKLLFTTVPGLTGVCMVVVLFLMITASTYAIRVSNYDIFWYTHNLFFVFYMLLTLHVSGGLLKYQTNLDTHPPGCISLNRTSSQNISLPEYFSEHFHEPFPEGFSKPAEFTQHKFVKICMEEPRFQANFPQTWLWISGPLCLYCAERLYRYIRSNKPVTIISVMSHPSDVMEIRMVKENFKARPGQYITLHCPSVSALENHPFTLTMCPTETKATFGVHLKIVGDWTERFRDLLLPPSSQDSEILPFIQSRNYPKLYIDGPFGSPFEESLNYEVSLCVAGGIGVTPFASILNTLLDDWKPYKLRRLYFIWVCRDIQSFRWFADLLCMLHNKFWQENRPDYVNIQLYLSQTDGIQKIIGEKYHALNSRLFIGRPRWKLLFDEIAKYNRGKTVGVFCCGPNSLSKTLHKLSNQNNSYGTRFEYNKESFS
Sequence of NADPH oxidase 2 (Homo sapiens) (P04839 whole entry, looked up): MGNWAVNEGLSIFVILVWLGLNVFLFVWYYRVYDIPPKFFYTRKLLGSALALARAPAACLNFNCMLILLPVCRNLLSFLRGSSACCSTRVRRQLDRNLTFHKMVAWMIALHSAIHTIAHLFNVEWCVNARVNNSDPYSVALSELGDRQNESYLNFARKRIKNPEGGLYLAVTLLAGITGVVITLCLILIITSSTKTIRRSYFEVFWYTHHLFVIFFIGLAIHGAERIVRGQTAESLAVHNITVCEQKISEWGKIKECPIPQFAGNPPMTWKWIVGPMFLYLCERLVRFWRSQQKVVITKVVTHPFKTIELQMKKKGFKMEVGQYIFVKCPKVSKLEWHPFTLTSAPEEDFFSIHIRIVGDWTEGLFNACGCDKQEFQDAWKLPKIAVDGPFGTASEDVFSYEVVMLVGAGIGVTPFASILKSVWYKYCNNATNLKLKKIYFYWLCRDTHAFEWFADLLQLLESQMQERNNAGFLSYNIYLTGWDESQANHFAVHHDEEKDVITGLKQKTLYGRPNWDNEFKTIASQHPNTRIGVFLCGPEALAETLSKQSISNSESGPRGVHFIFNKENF
Sequence of Streptavidin (Streptomyces avidinii) (P22629 whole entry, looked up): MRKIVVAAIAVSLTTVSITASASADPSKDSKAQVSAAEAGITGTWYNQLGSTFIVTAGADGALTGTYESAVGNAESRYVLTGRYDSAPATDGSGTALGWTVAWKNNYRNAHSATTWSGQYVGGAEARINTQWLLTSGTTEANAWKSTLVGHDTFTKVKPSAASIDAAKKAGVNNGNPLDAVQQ
Sequence of Torsin-1A (Homo sapiens) (O14656 whole entry, looked up): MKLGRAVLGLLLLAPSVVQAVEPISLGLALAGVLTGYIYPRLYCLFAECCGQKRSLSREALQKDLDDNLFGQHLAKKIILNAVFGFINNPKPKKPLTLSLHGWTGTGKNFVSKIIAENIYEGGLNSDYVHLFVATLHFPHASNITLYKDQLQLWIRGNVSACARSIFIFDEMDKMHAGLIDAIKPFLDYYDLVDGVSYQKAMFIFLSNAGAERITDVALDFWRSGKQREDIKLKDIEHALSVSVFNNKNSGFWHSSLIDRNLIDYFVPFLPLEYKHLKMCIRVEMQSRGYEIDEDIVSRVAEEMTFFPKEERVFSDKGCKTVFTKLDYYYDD

As for `CCCCCN1CC=CC23O[C@@H]4C=CCOC(=O)[C@@H]4[C@H]2C(=O)N(C(CO)C(C)C)[C@@H]3C1=O` (stereo not given in full), the composite z-score in assay [1] is -0.389; in assay [6] it was -0.263; in assay [7] it was 0.0013; in assay [8], -1.34; in [9], -1.38; in assay [10], 0.298. The compound also gave a composite z-score in assay [12] of -0.0479. Moreover, the z-score in [2] was -0.524 (inactive); in assay [3] it was 0.921 (inactive); in assay [4], -0.757 (inactive); in assay [5], 0.371 (inactive); in assay [11], 0.374 (inactive); in [13], 0.901 (inactive). Also, the z-score is 0.661 (inactive) in assay [14]; 0.445 (inactive) in assay [15]; 0.307 (inactive) in [16]; -0.0997 in assay [17]; 0.965 (inactive) in assay [18]; 0.694 (inactive) in [19]. The z-score in [20] is 1.24.

Take `CC(CCN1CCCCc2nc(C)c(C)cc21)=NOC(C)CN1CCCc2nc(C)c(C)cc21` (stereo not given): the composite z-score in assay [1] stood at 0.871; in [6], 1.42; in assay [7] it was 0.637; in [8], 1.19; in assay [9] it was 0.863; in [10], 1.73. Moreover, in assay [12], the composite z-score stood at 0.79. Besides, the z-score in assay [2] was -0.191 (inactive); in assay [3] it was -0.812 (inactive); in assay [4], -0.24 (inactive); in assay [5], 0.0936 (inactive); in [11] it was -1.7 (inactive); in assay [13], 1.6 (inactive). Moreover, the z-score is 0.549 (inactive) in assay [14]; -0.19 (inactive) in assay [15]; 0.488 (inactive) in assay [16]; -0.569 in [17]; -1 (inactive) in [18]; 0.11 (inactive) in [19]. The z-score in assay [20] is -1.79.

Turning to `CCOC(=O)CCN1C(=O)[C@H]2[C@H]3[C@H](O)[C@H](O)CC(=NOCc4ccccc4)[C@@H]3CC[C@H]2C1=O`, the composite z-score in assay [1] is -0.0682; in assay [6], 0.115; in [7], -0.186; in assay [8] it was 0.434; in assay [9] it was 0.496; in assay [10], 0.612. This compound also returned a composite z-score in assay [12] of -0.094. The z-score in [2] was -1.25 (inactive); in assay [3] it was 0.324 (inactive); in [4], -0.294 (inactive); in [5], 0.0433 (inactive); in assay [11], -0.505 (inactive); in [13], 1.61 (inactive). Besides, the z-score in assay [14] is 0.885 (inactive); in [15], -0.059 (inactive); in [16] it was 0.429 (inactive); in assay [17] it was -0.32; in assay [18], -0.104 (inactive); in [19], 0.593 (inactive). The z-score in [20] was 1.14.

On to `CCOC(=O)NN=C1C[C@@H](O)[C@@H](O)[C@@H]2[C@@H]3C(=O)N(C4CCCCC4)C(=O)[C@@H]3CC[C@H]12`, for which the composite z-score was -0.064 in assay [1]; -0.0615 in assay [6]; -0.111 in [7]; 0.218 in [8]; 0.568 in assay [9]; 0.369 in [10]. In [12], this compound returned a composite z-score of -0.288. For the same compound, the z-score in assay [2] was -0.779 (inactive); in assay [3], 0.786 (inactive); in [4], 0.341 (inactive); in assay [5] it was 0.174 (inactive); in assay [11], -1.02 (inactive); in [13] it was 3.79 (inactive). The z-score was 0.323 (inactive) in assay [14]; 0.822 (inactive) in assay [15]; 0.574 (inactive) in assay [16]; -0.0238 in assay [17]; 2.18 (inactive) in assay [18]; -1.17 (inactive) in [19]. Further, the z-score in assay [20] was -1.46.
